36 compounds from PubChem BioAssay (NCATS) can be followed below.

Values joined by “and” are separate entries in the source; they are usually repeats but may differ in a detail not shown here. Identical values can stand only once. Records with an inconclusive call do not appear. Where a call stands in place of a potency, no number is given. Active and inactive are the calls of the source. Calls follow the shape of the dose curve; as a rule, active = well fitted cell-killing curve with a large enough effect; inconclusive = small, poorly fitted or top-dose-only effect, or effect the other way; inactive = no such curve, though single readings can be large or run the other way.
Potency is read from the fitted curve at half-maximal effect.

This test can be described thus: Viability qHTS for spleen associated tyrosine kinase inhibitor (SYKi) naive MV4-11 cells (AID 1963823). Also: nearly all actives have a fitted effect of over 40% in size. Particulars: MV4-11 AML viability, CellTiter-Glo luminescence, 72 h; series mostly up to 45 µM. The method in brief:
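SYKi-naive MV4-11 AML cells, 500 per well, were exposed to library compounds for 72 hr at 37 C, 5% CO2. Viability was then read by CellTiter-Glo luminescence after 10 min at room temperature.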
Regarding `O=c1[nH]c2cc(Cl)ccc2n1C1CCNCC1`, the Potency entry is “inactive”. `CC(C)[C@]12O[C@H]1[C@@H]1O[C@]13[C@]1(O[C@H]1C[C@H]1C4=C(CC[C@@]13C)C(=O)OC4)[C@@H]2O`: the Potency is 16.6 nM (active). For the compound `CN1CCN(C(=O)O[C@H]2c3nccnc3C(=O)N2c2ccc(Cl)cn2)CC1`, the Potency result was “inactive”. As for `COP(=S)(OC)Oc1ccc(S(N)(=O)=O)cc1`, the entry is “inactive”; as for `C[C@@H]1O[C@@H](O[C@@H]2C=C3CC[C@@H]4[C@H](CC[C@]5(C)[C@@H](c6ccc(=O)oc6)CC[C@]45O)[C@@]3(C)CC2)[C@H](O)[C@H](O)[C@H]1O`, 6 nM (active). With `CC(=O)Nc1ccc(OC[C@](C)(O)C(=O)Nc2ccc([N+](=O)[O-])c(C(F)(F)F)c2)cc1`, the Potency was 16600 nM (active). In the case of `C/C(=C\c1csc(C)n1)[C@@H]1C[C@@H]2O[C@@H]2CCC[C@H](C)[C@H](O)[C@@H](C)C(=O)C(C)(C)[C@@H](O)CC(=O)O1`, the Potency was 5.2 nM (active). `C/C1=C/C[C@@H](/C(C)=C/c2csc(C)n2)OC(=O)C[C@H](O)C(C)(C)C(=O)[C@H](C)[C@@H](O)[C@@H](C)CCC1`: the Potency is 33.2 nM (active). As for `C[N+]1(CCF)[C@@H]2CC[C@H]1CC(OC(=O)C(O)(c1ccccc1)c1ccccc1)C2` (stereo partly specified), the entry is “inactive”; as for `C=CCN1CC[C@]23CCCC[C@H]2[C@H]1Cc1ccc(O)cc13`, “inactive”; as for `O=C(NC(=O)c1c(F)cccc1F)Nc1cc(Cl)c(OC(F)(F)C(F)C(F)(F)F)cc1Cl` (stereo unspecified), 11900 nM (active).

For the compound `CCOC(=O)c1ncn2c1CN(C)C(=O)c1c(I)cccc1-2`, the Potency result was “inactive”. The result for `CO[C@H]1CCC(O[C@H]2C[C@H]([C@]3(C)CC[C@]4(C[C@H](O)[C@@H](C)[C@@H]([C@@H](C)/C=C(\C)C(=O)[C@H](C)C[C@H](C)C(=O)O)O4)O3)O[C@]3(O[C@@H]([C@H]4O[C@@](O)(CO)[C@H](C)C[C@@H]4C)C[C@@H]3C)[C@@H]2C)O[C@@H]1C` (stereo partly specified) reads 166 nM (active); that for `COc1ccc(Cc2nccc3cc(OC)c(OC)cc23)cc1OC`, 6.68 µM (active) and 2.35 µM (active). As for `O=C(Oc1ccc([N+](=O)[O-])cc1)N1CCC(C(O)(c2ccc3c(c2)OCO3)c2ccc3c(c2)OCO3)CC1`, the Potency entry is “inactive”. Take `NC(=O)CN1CCCC1=O`: the Potency result was “inactive”. With `C#C[C@]1(O)C=C[C@H]2[C@@H]3CCC4=CC(=O)CC[C@@H]4[C@H]3CC[C@@]21CC`, the Potency result was “inactive”. On to `C[C@]12CC[C@@H]3c4ccc(OC(=O)N(CCCl)CCCl)cc4CC[C@H]3[C@@H]1CC[C@@H]2O`, for which the Potency entry is “inactive”. Take `OCCCBr`: the Potency entry is “inactive”.

As for `CCOC(=O)CC(SP(=S)(OC)OC)C(=O)OCC` (stereo unspecified), the Potency entry is “inactive”. As for `C/C=C(\C)C(=O)N[C@@H](c1ccccc1)[C@@H](O)C(=O)O[C@H]1C[C@@]2(O)[C@@H](OC(=O)c3ccccc3)[C@@H]3[C@]4(OC(C)=O)CO[C@@H]4C[C@H](O)[C@@]3(C)C(=O)[C@H](OC(C)=O)C(=C1C)C2(C)C`, the figure is 20.9 nM (active). As for `C/C(=C\c1csc(C)n1)[C@@H]1C[C@@H]2O[C@]2(C)CCC[C@H](C)[C@H](O)[C@@H](C)C(=O)C(C)(C)[C@@H](O)CC(=O)O1`, the figure is 4.7 nM (active); as for `C[C@](O)(COc1ccc(C#N)cc1)C(=O)Nc1ccc(C#N)c(C(F)(F)F)c1`, 18600 nM (active); as for `O=C(NCCCNc1nc(Nc2ccc(N3CCOCC3)cc2)ncc1C1CC1)C1CCC1`, 118 nM (active). In the case of `COc1ccc(CN2CCNCC2)c(OC)c1OC`, the Potency result is “inactive”. As for `CO/C=C(/C(=O)OC)c1ccccc1Oc1cc(Oc2ccccc2C#N)ncn1`, the Potency is 13700 nM (active).

In the case of `CC(=O)[C@H]1CC[C@H]2[C@@H]3CC[C@H]4C[C@](C)(O)CC[C@]4(C)[C@H]3CC[C@]12C`, the Potency result is “inactive”.

For `Nc1ccc(Cl)cc1C(=O)c1ccccc1F`, the Potency entry was “inactive”. The result for `CN1[C@H]2CC(O)C[C@H]1[C@H]1O[C@H]12` (stereo partly specified) reads “inactive”; that for `O=P1(NCCCl)OCCCN1CCCl` (stereo unspecified), “inactive”. Regarding `Clc1ccc(CCC(Cn2ccnc2)Sc2c(Cl)cccc2Cl)cc1` (stereo unspecified), the Potency was 18600 nM (active). Regarding `c1ccc2c(c1)Sc1ccccc1N2CC1CN2CCC1CC2` (stereo unspecified), the Potency was 26600 nM (active). For the compound `NN=C(N)N`, the Potency entry was “inactive”. `O=C(O)CNC(=O)c1c(O)c2ccccc2n(Cc2ccccc2)c1=O`: the Potency result was “inactive”. For the compound `Cc1nnc2n1-c1sc(CCc3ccc(CC(C)C)cc3)cc1C(c1ccccc1Cl)=NC2C` (stereo unspecified), the Potency is 5800 nM (active). Consider `CCCCC1C(=O)NC(=O)N(C2CCCCC2)C1=O` (stereo unspecified), for which the Potency result was “inactive”.
